Laboratory results taken from PubChem BioAssay (Tox21).
Values without a mark were called inactive. Where a call stands in place of a potency, no number is given. Activity calls are given as the source filed them. Unless noted, calls follow the shape of the dose curve; as a rule, active = well fitted curve in the direction sought with a large enough effect in the repeat runs; inconclusive = weak or mixed curves; inactive = no such curve, though single readings can be large; an effect the other way counts as inactive or inconclusive.

Assays:
[1] = target: Estrogen receptor (Homo sapiens) (UniProt P03372); test: qHTS assay to identify small molecule antagonists of the estrogen receptor alpha (ER-alpha) signaling pathway (AID 743069; active = well fitted curve in the direction sought with a large enough effect in the signal ratio in the repeat runs, not every such curve was filed as active; inconclusive = weak or mixed curves, or effect the other way; inactive = no such curve, though single readings can be large or run the other way; the % refers to the signal ratio; also: potency is read from the fitted curve at half-maximal effect)
Sequence of Estrogen receptor (Homo sapiens) (P03372 whole entry, looked up): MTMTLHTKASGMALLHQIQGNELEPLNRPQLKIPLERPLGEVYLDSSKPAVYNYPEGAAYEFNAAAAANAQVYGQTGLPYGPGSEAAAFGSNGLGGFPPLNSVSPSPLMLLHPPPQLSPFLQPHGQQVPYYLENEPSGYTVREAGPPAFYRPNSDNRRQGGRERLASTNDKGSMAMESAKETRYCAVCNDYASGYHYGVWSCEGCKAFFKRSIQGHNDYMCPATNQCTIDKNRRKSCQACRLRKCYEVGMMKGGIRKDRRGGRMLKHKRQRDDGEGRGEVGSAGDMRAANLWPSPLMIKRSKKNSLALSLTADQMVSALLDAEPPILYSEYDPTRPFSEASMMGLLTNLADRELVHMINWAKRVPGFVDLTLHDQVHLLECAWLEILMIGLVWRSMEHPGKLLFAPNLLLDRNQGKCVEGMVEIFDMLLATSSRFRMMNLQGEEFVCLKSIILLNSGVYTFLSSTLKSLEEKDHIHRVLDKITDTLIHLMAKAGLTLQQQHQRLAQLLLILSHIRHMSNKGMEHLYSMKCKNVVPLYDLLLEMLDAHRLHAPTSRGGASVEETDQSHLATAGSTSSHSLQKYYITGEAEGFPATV
Outline: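 Screening used a UAS-driven beta-lactamase reporter integrated into HEK293 cells expressing ER-alpha, stimulated with 17beta-estradiol alongside test compounds over 18 hr at 37C; signal came from LiveBLAzer B/G FRET fluorescence.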

[2] = qHTS assay to identify small molecule antagonists of the estrogen receptor alpha (ER-alpha) signaling pathway - cell viability counter screen (AID 743074; calls by dose curve; also: nearly all actives have a fitted effect of over 45% in size; also: potency is read from the fitted curve at half-maximal effect)
[3] = target: Estrogen receptor (Homo sapiens) (UniProt P03372); test: qHTS assay to identify small molecule agonists of the estrogen receptor alpha (ER-alpha) signaling pathway (AID 743075; calls by dose curve)
[4] = target: Estrogen receptor (Homo sapiens) (UniProt P03372); test: qHTS assay to identify small molecule agonists of the estrogen receptor alpha (ER-alpha) signaling pathway using the BG1 cell line (AID 743079); conditions: BG1Luc4E2 cells, ERE-luciferase agonist, 22 h; activation: at 70.3 µM (top of the series); also: nearly all actives have a fitted effect of over 20% in size
[5] = qHTS assay to identify small molecule antagonists of the estrogen receptor alpha (ER-alpha) signaling pathway using the BG1 cell line - cell viability counter screen (AID 743081);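 also: compound given together with 17beta-estradiol as the ER stimulus; nearly all actives have a fitted effect of over 45% in size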; also: potency is read from the fitted curve at half-maximal effect
Aromatase (Homo sapiens) = Aromatase (Homo sapiens) (UniProt P11511); test: qHTS assay to identify aromatase inhibitors (AID 743083); also: nearly all actives have a fitted effect of over 55% in size; also: potency is read from the fitted curve at half-maximal effect
Sequence of Aromatase (Homo sapiens) (P11511 whole entry, looked up): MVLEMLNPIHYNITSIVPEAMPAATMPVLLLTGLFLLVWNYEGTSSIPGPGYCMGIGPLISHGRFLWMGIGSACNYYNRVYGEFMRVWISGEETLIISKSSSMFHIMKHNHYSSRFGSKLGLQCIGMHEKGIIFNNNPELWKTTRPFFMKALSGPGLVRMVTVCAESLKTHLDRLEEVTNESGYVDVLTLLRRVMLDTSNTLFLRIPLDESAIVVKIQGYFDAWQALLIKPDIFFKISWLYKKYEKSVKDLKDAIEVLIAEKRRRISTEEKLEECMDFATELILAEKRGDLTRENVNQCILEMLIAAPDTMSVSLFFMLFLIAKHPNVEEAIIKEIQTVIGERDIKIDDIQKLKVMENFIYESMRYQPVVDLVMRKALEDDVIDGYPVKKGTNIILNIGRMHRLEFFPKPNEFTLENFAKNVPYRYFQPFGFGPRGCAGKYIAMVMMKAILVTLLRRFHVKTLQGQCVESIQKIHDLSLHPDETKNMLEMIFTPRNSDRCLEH

[6] = qHTS assay to identify aromatase inhibitors - cell viability counter screen (AID 743084);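 also: cells stimulated with testosterone during compound exposure; nearly all actives have a fitted effect of over 55% in size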; also: potency is read from the fitted curve at half-maximal effect
[7] = target: Aryl hydrocarbon receptor (Homo sapiens) (UniProt P35869); test: qHTS assay to identify small molecule that activate the aryl hydrocarbon receptor (AhR) signaling pathway (AID 743085);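 also: HG2L7.5c1 human HepG2 liver cells with stably integrated DRE-driven firefly reporter; nearly all actives have a fitted effect of over 15% in size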
Sequence of Aryl hydrocarbon receptor (Homo sapiens) (P35869 whole entry, looked up): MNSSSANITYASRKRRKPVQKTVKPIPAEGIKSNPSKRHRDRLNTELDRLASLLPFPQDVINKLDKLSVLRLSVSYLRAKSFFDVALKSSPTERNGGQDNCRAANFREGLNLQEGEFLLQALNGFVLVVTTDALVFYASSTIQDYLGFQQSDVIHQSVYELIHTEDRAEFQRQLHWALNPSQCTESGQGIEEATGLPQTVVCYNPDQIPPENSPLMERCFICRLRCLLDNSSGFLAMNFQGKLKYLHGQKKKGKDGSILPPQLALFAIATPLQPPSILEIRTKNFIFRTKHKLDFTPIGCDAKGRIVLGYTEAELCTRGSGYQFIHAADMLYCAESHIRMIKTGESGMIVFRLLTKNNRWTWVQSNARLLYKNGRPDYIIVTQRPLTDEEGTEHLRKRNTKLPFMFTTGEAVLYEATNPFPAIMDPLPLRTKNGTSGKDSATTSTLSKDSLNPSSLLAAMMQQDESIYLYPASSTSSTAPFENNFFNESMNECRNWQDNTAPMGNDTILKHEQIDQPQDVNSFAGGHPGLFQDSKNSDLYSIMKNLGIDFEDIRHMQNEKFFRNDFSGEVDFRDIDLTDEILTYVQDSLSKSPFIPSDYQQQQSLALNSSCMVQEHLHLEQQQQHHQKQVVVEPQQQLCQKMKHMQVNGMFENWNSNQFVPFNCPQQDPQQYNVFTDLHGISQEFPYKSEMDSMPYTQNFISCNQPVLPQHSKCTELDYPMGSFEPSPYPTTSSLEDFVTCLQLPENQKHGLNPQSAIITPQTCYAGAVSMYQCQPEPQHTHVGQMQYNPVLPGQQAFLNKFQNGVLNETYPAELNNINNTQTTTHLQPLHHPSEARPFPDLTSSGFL
Outline: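 Compounds were tested in HepG2 hepatocellular carcinoma cells harbouring a stably integrated luciferase gene under control of 20 DREs. Increased reporter signal after 24 h treatment at 37C was taken as AhR activation.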

[8] = qHTS assay to identify small molecule that activate the aryl hydrocarbon receptor (AhR) signaling pathway - cell viability counter screen (AID 743086);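 also: HepG2 liver cells carrying the AhR DRE luciferase reporter; nearly all actives have a fitted effect of over 45% in size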
Outline: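 HepG2-AhR-luc (HG2L7.5c1) cells, 4000/well, were preincubated 5 h at 37C, exposed to compound in qHTS format for 24 hr at 37C, then given CellTiter-Fluor for 30 min; viability was read as fluorescence in the reporter wells.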

[9] = qHTS assay to identify small molecule phospholipidosis (PLD) inducers (AID 1259344; active = well fitted curve in the direction sought with a large enough effect; inconclusive = small, poorly fitted or top-dose-only effect, or another doubt; inactive = no such curve, though single readings can be large; an effect the other way counts as inactive or inconclusive)
Outline: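 Cells (HepG2, 900 per well) attach for 4 h, receive LipidTOX Red and compound together, incubate 24 h at 37 C, are fixed 30 min with paraformaldehyde/Hoechst, then imaged at one site per well.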

[10] = target: Nuclear receptor subfamily 1 group I member 2 (Rattus norvegicus) (UniProt Q9R1A7); test: Rat pregnane X receptor (rPXR) activation by small molecules, qHTS assay (AID 1346983); conditions: rPXR luciferase reporter cells, One-Glo luminescence, 24 h; max activation: stronger effect = higher value; also: nearly all actives have a fitted effect of over 20% in size
Sequence of Nuclear receptor subfamily 1 group I member 2 (Rattus norvegicus) (Q9R1A7 whole entry, looked up): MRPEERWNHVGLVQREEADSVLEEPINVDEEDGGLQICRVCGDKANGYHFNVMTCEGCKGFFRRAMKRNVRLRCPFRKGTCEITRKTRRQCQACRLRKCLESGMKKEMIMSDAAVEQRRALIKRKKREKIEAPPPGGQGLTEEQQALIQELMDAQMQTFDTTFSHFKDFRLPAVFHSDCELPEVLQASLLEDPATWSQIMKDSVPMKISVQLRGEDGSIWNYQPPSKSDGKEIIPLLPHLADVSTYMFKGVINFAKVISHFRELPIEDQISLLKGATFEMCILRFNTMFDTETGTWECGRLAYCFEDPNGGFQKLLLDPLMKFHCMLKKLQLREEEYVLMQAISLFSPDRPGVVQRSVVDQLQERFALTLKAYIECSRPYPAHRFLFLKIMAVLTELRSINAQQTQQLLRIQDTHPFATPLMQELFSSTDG
Outline: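 Cell-based rPXR luciferase reporter assay, 2,000 cells per well, rested 5hr at 37 C before compound addition in DMSO, then 24 hr at 37 C. One-Glo reagent was added and luminescence read after 30 min at room temperature.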

[11] = target: Nuclear receptor subfamily 1 group I member 2 (Homo sapiens) (UniProt O75469); test: CYP3A4 induction through human pregnane X receptor (PXR) by small molecules, qHTS assay (AID 1346984); also: nearly all actives have a fitted effect of over 40% in size
Outline: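 Read-out is luminescence after One-Glo addition, following a 3 hr, 37C incubation with Luciferin-IPA CYP3A4 substrate (3uM final). Before that, compounds were on DPX-2 cells (HepG2 co-transfected with PXR element plus CYP3A4-promoter luciferase) for 24 hr at 37C.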

[12] = target: Nuclear receptor subfamily 1 group I member 2 (Homo sapiens) (UniProt O75469); test: Human pregnane X receptor (PXR) activation by small molecules, qHTS assay (AID 1346985); also: nearly all actives have a fitted effect of over 40% in size
Outline: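 DPX-2 cells (HepG2 co-transfected with a PXR response element and a CYP3A4-promoter luciferase construct) were seeded at 2,000 per well, rested 5 hr at 37C, then exposed to DMSO-dissolved compounds for 24 hr. Activation was read as luciferase luminescence.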

[13] = qHTS assay to identify small molecule antagonists of the thyroid receptor (TR) signaling pathway - cell viability counter screen (AID 743064); also: nearly all actives have a fitted effect of over 50% in size
Outline: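 Rat GH3 pituitary tumor cells stably expressing two TR response elements driving luciferase were plated, rested 4 h, then dosed with library compounds and T3 (1 nM final). After 23.5 h at 37 °C, CellTiter-Fluor was added for 30 min and fluorescence recorded.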

[14] = qHTS assay to identify small molecule antagonists of the thyroid receptor (TR) signaling pathway (AID 743065); also: nearly all actives have a fitted effect of over 55% in size; also: potency is read from the fitted curve at half-maximal effect
Outline: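 GH3.TRE-Luc rat pituitary cells carrying two TR response elements driving luciferase were plated for 4 h, given compound plus 1 nM T3 (final), and incubated 23.5 h at 37 C. ONE-Glo luminescence measured reporter inhibition; CellTiter-Fluor fluorescence tracked cytotoxicity.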

[15] = system: thyroid hormone receptor (rat, GH3 cells); test: qHTS assay to identify small molecule agonists of the thyroid receptor (TR) signaling pathway (AID 743066; calls by dose curve)
[16] = qHTS assay to identify small molecule antagonists of the estrogen receptor alpha (ER-alpha) signaling pathway using the BG1 cell line (AID 743080; calls by dose curve;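 also: BG1 cells stimulated with 17beta-estradiol alongside compound; nearly all actives have a fitted effect of over 25% in size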)
Outline: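 Readout is ONE-Glo luminescence, taken 30 min at room temperature after reagent addition, preceded by a CellTiter-Fluor viability read; BG1-Luc-4E2 cells had received compound and 17beta-estradiol for 21.5 h at 37 C.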

[17] = target: Peroxisome proliferator-activated receptor gamma (Homo sapiens) (UniProt P37231); test: qHTS assay to identify small molecule agonists of the peroxisome proliferator-activated receptor gamma (PPARg) signaling pathway (AID 743094; active = well fitted activation curve with a large enough effect in the signal ratio in the repeat runs, not every such curve was filed as active; inconclusive = weak or mixed curves, or effect the other way; inactive = no such curve, though single readings can be large or run the other way; the % refers to the signal ratio)
Sequence of Peroxisome proliferator-activated receptor gamma (Homo sapiens) (P37231 whole entry, looked up): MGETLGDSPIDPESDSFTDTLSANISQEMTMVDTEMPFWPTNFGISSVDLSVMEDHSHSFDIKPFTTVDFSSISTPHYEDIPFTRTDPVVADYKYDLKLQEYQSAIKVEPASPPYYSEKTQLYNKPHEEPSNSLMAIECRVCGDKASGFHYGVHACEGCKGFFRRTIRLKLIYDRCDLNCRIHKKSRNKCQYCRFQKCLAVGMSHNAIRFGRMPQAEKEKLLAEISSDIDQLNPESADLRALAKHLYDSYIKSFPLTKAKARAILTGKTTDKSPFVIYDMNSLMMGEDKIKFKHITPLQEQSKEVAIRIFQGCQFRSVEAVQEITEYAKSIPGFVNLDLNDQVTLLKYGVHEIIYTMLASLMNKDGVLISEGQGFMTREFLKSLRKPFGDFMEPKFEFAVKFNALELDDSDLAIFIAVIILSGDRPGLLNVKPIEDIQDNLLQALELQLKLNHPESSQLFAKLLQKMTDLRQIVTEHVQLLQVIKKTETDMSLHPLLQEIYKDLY
Outline: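 Agonist activity was taken from a beta-lactamase reporter (FRET substrate, 1 h at room temperature) in HEK293H cells carrying a PPARg UAS-bla construct. Compounds in DMSO were incubated 17 h at 37C after a 5 h cell pre-incubation.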

SMILES | Potency [1] | Potency [2] | Potency [3] | Potency [4] | Potency [5] | Potency (Aromatase (Homo sapiens)) | Potency [6] | Potency [7] | Potency [8] | Potency [9] | max activation [10] [%] | Potency [11] | Potency [12] | Potency [13] | Potency [14] | Potency [15] | Potency [16] | Potency [17]
OCC(S)CS (configuration not stated) | inactive | inactive | inactive | inactive | inactive | inactive | inactive | inactive | inactive | inactive | -4.08 | inactive | inactive |  |  |  |  | 
COc1cc2c(cc1OC)CC(=O)N(CCCN(C)C[C@H]1Cc3cc(OC)c(OC)cc31)CC2 | inactive | inactive | inactive | inactive | inactive | inactive | inactive | inactive | inactive | inactive | -0.416 | inactive |  | inactive | inactive | inactive | inactive | inactive
CC[C@H](C)[C@H]1O[C@]2(CC[C@@H]1C)C[C@@H]1C[C@@H](C/C=C(\C)[C@@H](O[C@H]3C[C@H](OC)[C@@H](O[C@H]4C[C@H](OC)[C@@H](O)[C@H](C)O4)[C@H](C)O3)[C@@H](C)/C=C/C=C3\CO[C@@H]4[C@H](O)C(C)=C[C@@H](C(=O)O1)[C@]34O)O2 | 7.56 µM [inconclusive] (active) | 19 µM (active) |  |  |  | inactive | inactive | inactive | inactive | inactive | -15.7 | inactive | inactive |  |  |  |  | 
CC1(C)S[C@@H]2[C@H](NC(=O)C(N)c3ccccc3)C(=O)N2[C@H]1C(=O)OC1OC(=O)c2ccccc21 (some centres not stated) |  | inactive |  |  | inactive | inactive | inactive | inactive | inactive | inactive | -3.71 | inactive | inactive |  |  |  |  | inactive
Cc1ccccc1OCC(O)CNCCOc1ccc(C(N)=O)cc1 (configuration not stated) |  | inactive |  |  | inactive | inactive | inactive | inactive | inactive | inactive | -2.29 | inactive | inactive |  |  |  |  | inactive
CCOC(=O)c1cc(-c2ccccc2)nc2ccc(C)cc12 |  | inactive | inactive | inactive | inactive | inactive | inactive | inactive | inactive | inactive | -2.37 | inactive | inactive |  |  |  | inactive | 
C/C1=C2N=C(/C=C3N=C(/C(C)=C4\[N-][C@@](C)([C@@H]5N=C1[C@](C)(CCC(=O)NCC(C)OP(=O)(O)O[C@H]1[C@@H](O)[C@@H](n6cnc7cc(C)c(C)cc76)O[C@@H]1CO)[C@H]5CC(N)=O)[C@@](C)(CC(N)=O)[C@@H]4CCC(N)=O)[C@@](C)(CC(N)=O)[C@@H]\3CCC(N)=O)C(C)(C)[C@@H]/2CCC(N)=O.CC(=O)O.[Co] (some centres not stated) |  | inactive |  |  | 33.5 µM (active) | 26.6 µM (active) | 23.7 µM (active) | inactive |  | inactive | -15.5 | inactive | inactive |  | 11.9 µM (active) | inactive |  | inactive
CCC(=O)O[C@@H]1CC(=O)O[C@H](C)C/C=C/C=C/[C@H](O)[C@H](C)C[C@H](CC=O)[C@H](O[C@@H]2O[C@H](C)[C@@H](O[C@H]3C[C@@](C)(O)[C@@H](OC(=O)CC)[C@H](C)O3)[C@H](N(C)C)[C@H]2O)[C@H]1OC |  | inactive |  |  | inactive | inactive | inactive | inactive | inactive | inactive | -4.74 | inactive | inactive |  |  |  |  | 
